A number with no mark means an inactive call. Unless noted, calls follow the shape of the dose curve; as a rule, active = well fitted curve in the direction sought with a large enough effect in the repeat runs; inconclusive = weak or mixed curves; inactive = no such curve, though single readings can be large; an effect the other way counts as inactive or inconclusive. Records with an inconclusive call do not appear.
% is scaled to controls: 0 for no effect and ±100 for the full control effect.

Chain of Thyrotropin-releasing hormone receptor (Homo sapiens) (P34981 whole entry, looked up): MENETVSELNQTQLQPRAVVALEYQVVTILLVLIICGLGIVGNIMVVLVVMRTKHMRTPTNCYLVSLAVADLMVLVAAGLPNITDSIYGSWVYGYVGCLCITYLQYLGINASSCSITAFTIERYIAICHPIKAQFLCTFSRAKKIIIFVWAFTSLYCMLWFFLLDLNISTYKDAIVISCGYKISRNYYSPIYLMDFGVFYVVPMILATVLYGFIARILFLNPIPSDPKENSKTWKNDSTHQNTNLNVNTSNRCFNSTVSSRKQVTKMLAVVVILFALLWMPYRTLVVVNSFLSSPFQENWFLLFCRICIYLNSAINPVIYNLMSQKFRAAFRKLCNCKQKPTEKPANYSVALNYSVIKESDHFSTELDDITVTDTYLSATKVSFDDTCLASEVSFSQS

Tested on in one test: not listed separately
As to the kind of experiment: qHTS assay to identify small molecule antagonists of the TGF-beta/Smad signaling pathway - cell viability counter screen (AID 1346824). Also: nearly all actives have a fitted effect of over 50% in size. As to conditions: SBE-bla HEK293T viability, CellTiter-Glo luminescence; series mostly up to 76.8 µM; viability change, negative = cytotoxic: at the top concentration. The gist of the method:
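SBE-bla HEK 293T cells were plated overnight at 37 C, then given compounds in DMSO plus TGF-beta1 (added as 0.25 ng/mL solution) for 5 hr. After the bla read, CellTiter-Glo was added to the same wells and luminescence read after 30 min at room temperature.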
Consider `CC1=NNC(=O)N(/N=C/c2cccnc2)C1`, for which the “viability change, negative = cytotoxic” value was 8.89%.
On the same count and under the same terms, with `OCCSCSCCO` the figure was -6.55%; with `O=NN1CCN(N=O)CC1`, 4.7%.
Same read-out and setting: then `CNC(=O)O/N=C(\C)SC`, with 10.9%.
Consider `O=C(O)c1ccc2[nH]cc(CCCCN3CC=C(c4ccccc4)CC3)c2c1`, for which the “viability change, negative = cytotoxic” value is -0.0133% [at 35.3 µM].
The same measure, in the same setting: with `CCC1(c2ccccc2)C(=O)NC(=O)NC1=O` the figure was -0.374%.
Still for that read-out and setting: then `N#CCNCC#N`, with -8.69%; and `ClCCOCOCCCl`, with 5.45%.
Turning to `CN(C)CCc1ccc(O)cc1`, the “viability change, negative = cytotoxic” value is 3.41% [at 35.3 µM].

Tested on in a further test: not listed separately
As to the kind of experiment: qHTS assay to identify small molecule agonists of the TGF-beta/Smad signaling pathway - cell viability counter screen (AID 1346829). Also: top concentration of the series differs between compounds; nearly all actives have a fitted effect of over 45% in size. As to conditions: SBE-bla HEK293T viability, CellTiter-Glo luminescence, 5 h; series mostly up to 76.8 µM; activity change, negative = cytotoxicity: at the top concentration. The gist of the method:
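Here the cytotoxicity of library compounds is measured in SBE-bla HEK 293T cells treated for 5 hr, using CellTiter-Glo added to wells already read for the beta-lactamase reporter.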
In the case of `CCOP(=S)(OCC)SCSc1ccc(Cl)cc1`, the “activity change, negative = cytotoxicity” value is 8.03%.
On the same count and under the same terms, then `CCOC(=O)N(C)C(=O)CSP(=S)(OCC)OCC`, with -0.169%.
Still for that read-out and setting: with `CCOP(=S)(Oc1cnc(C(C)(C)C)nc1)OC(C)C` (stereo unspecified) the figure was -10%; with `CCCCN(CCCCO)N=O`, 4.75%; with `NC1=NC(=O)C(c2ccccc2)O1` (stereo unspecified), 3.42% [at 35.3 µM].
Consider `CCC(Cl)[N+](=O)[O-]` (stereo unspecified), for which the “activity change, negative = cytotoxicity” value was -14.3%.
On to `CCCSC(=O)Cl`, for which the “activity change, negative = cytotoxicity” value was -5.24%.
Same read-out and setting: then `CCN(CC)C(C)C(=O)c1ccccc1` (stereo unspecified), with 18.2% [at 35.3 µM]; and `C[N+](=O)[O-]`, with -8.04%.
As to `ClCC(Cl)Cl`, the “activity change, negative = cytotoxicity” value was 4.8%.
Still for that read-out and setting: then `CC(=O)C(Cl)Cl`, with -0.247%; and `CC1=C(C(=O)O)N2C(=O)[C@@H](N)[C@H]2SC1`, with 8.87% [at 15.8 µM]; and `CCOc1nc(C(Cl)(Cl)Cl)ns1`, with -11.3%.
Regarding `CNC(=O)Oc1cccc(C(C)C)c1`, the “activity change, negative = cytotoxicity” value is 4.67%.
In the case of `ClC(Cl)C(Cl)Cl`, the “activity change, negative = cytotoxicity” value was -13.3%.
For `CN1C[C@@H](NS(=O)(=O)N(C)C)C[C@@H]2c3cccc4c3c(cn4C)C[C@H]21`, the “activity change, negative = cytotoxicity” value is 1.8% [at 35.3 µM].
On the same count and under the same terms, then `CC(C=O)Cc1ccc2c(c1)OCO2` (stereo unspecified), with 27.8%.
The same measure, in the same setting: then `CCCCOP(=O)(O)OCCCC`, with 5.84%.
On the same count and under the same terms, with `Cc1cccc(C#N)c1` the figure was 7.48%; with `O=[N+]([O-])c1cc(Cl)c(Cl)c(Cl)c1`, 2.28%.
`Nc1ccccc1Cl`: the “activity change, negative = cytotoxicity” value is 5.16%.
Still for that read-out and setting: with `O=C1c2ccccc2C(=O)c2ccccc21` the figure was -4.2% [at 15.8 µM].
Take `CNC(=O)Oc1c(C(C)(C)C)cc(C)cc1C(C)(C)C`: the “activity change, negative = cytotoxicity” value is 1.74%.
Same read-out and setting: with `N#CCBr` the figure was -0.954%.
Take `CCSC(=O)N(CC)C1CCCCC1`: the “activity change, negative = cytotoxicity” value was 0.981%.
The same measure, in the same setting: then `CNC(=O)Oc1ccc(N(C)C)c(C)c1`, with -0.501%; and `c1cc2c(c(N3CCNCC3)c1)OCCO2`, with 7.51% [at 35.3 µM].
Still for that read-out and setting: with `OC(Cn1cncn1)(c1ccc(F)cc1)c1ccccc1F` (stereo unspecified) the figure was 0.687%.
On the same count and under the same terms, then `CC1=NNC(=O)N(/N=C/c2cccnc2)C1`, with 16.7%.
On to `OCCSCSCCO`, for which the “activity change, negative = cytotoxicity” value is 0.321%.
Consider `O=NN1CCN(N=O)CC1`, for which the “activity change, negative = cytotoxicity” value is 4.5%.
Still for that read-out and setting: with `CNC(=O)O/N=C(\C)SC` the figure was -1.59%; with `O=C(O)c1ccc2[nH]cc(CCCCN3CC=C(c4ccccc4)CC3)c2c1`, 0.413% [at 35.3 µM]; with `CCC1(c2ccccc2)C(=O)NC(=O)NC1=O`, 2.06%.
Turning to `N#CCNCC#N`, the “activity change, negative = cytotoxicity” value is 1.55%.
Take `ClCCOCOCCCl`: the “activity change, negative = cytotoxicity” value was 4.81%.
Same read-out and setting: with `CN(C)CCc1ccc(O)cc1` the figure was 17.9% [at 35.3 µM].

Tested on in the next test: not listed separately
As to the kind of experiment: qHTS assay to identify small molecule agonists of the TGF-beta/Smad signaling pathway (AID 1346859; active = well fitted activation curve with a large enough effect in the signal ratio in the repeat runs, not every such curve was filed as active; the % refers to the signal ratio). As to conditions: SBE-bla HEK293T, TGF-beta/Smad beta-lactamase reporter, 5 h; series mostly up to 76.8 µM; activation: at the top concentration. The procedure, abridged:
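HEK 293T cells stably carrying a beta-lactamase reporter driven by the Smad binding element were seeded overnight, exposed to DMSO-dissolved compounds for 5 hr at 37 C, 5% CO2, then loaded with FRET substrate for 2 hr at room temperature.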
With `CCOP(=S)(OCC)SCSc1ccc(Cl)cc1`, the “activation” value is 2.81%.
As to `CCOC(=O)N(C)C(=O)CSP(=S)(OCC)OCC`, the “activation” value is -0.234%.
On to `CCOP(=S)(Oc1cnc(C(C)(C)C)nc1)OC(C)C` (stereo unspecified), for which the “activation” value is 0.0161%.
Take `CCCCN(CCCCO)N=O`: the “activation” value was 0.178%.
Still for that read-out and setting: then `NC1=NC(=O)C(c2ccccc2)O1` (stereo unspecified), with -0.15% [at 35.3 µM].
In the case of `CCC(Cl)[N+](=O)[O-]` (stereo unspecified), the “activation” value is -0.158%.
In the case of `CCCSC(=O)Cl`, the “activation” value was -0.685%.
Same read-out and setting: then `CCN(CC)C(C)C(=O)c1ccccc1` (stereo unspecified), with 1.6% [at 35.3 µM]; and `C[N+](=O)[O-]`, with 0.0656%.
Same read-out and setting: with `ClCC(Cl)Cl` the figure was -0.222%.
Regarding `CC(=O)C(Cl)Cl`, the “activation” value is 2.45%.
The same measure, in the same setting: with `CC1=C(C(=O)O)N2C(=O)[C@@H](N)[C@H]2SC1` the figure was 3.18% [at 15.8 µM]; with `CCOc1nc(C(Cl)(Cl)Cl)ns1`, -0.606%; with `CNC(=O)Oc1cccc(C(C)C)c1`, 0.539%.
Still for that read-out and setting: with `ClC(Cl)C(Cl)Cl` the figure was 5.33%; with `CN1C[C@@H](NS(=O)(=O)N(C)C)C[C@@H]2c3cccc4c3c(cn4C)C[C@H]21`, -3.23% [at 35.3 µM]; with `CC(C=O)Cc1ccc2c(c1)OCO2` (stereo unspecified), -0.962%.
Turning to `CCCCOP(=O)(O)OCCCC`, the “activation” value was -2.45%.
As for `Cc1cccc(C#N)c1`, the “activation” value was 2.79%.
In the case of `O=[N+]([O-])c1cc(Cl)c(Cl)c(Cl)c1`, the “activation” value was -4.08%.
The same measure, in the same setting: then `Nc1ccccc1Cl`, with -1.66%; and `O=C1c2ccccc2C(=O)c2ccccc21`, with -3.6% [at 15.8 µM]; and `CNC(=O)Oc1c(C(C)(C)C)cc(C)cc1C(C)(C)C`, with -4.28%.
Still for that read-out and setting: then `N#CCBr`, with -0.317%.
Take `CCSC(=O)N(CC)C1CCCCC1`: the “activation” value is -0.653%.
On to `CNC(=O)Oc1ccc(N(C)C)c(C)c1`, for which the “activation” value is 1.71%.
For the compound `c1cc2c(c(N3CCNCC3)c1)OCCO2`, the “activation” value was 4.1% [at 35.3 µM].
Consider `OC(Cn1cncn1)(c1ccc(F)cc1)c1ccccc1F` (stereo unspecified), for which the “activation” value is 1.3%.
For the compound `CC1=NNC(=O)N(/N=C/c2cccnc2)C1`, the “activation” value is 0.225%.
On the same count and under the same terms, with `OCCSCSCCO` the figure was -0.846%; with `O=NN1CCN(N=O)CC1`, -1.79%; with `CNC(=O)O/N=C(\C)SC`, -2.48%.
On the same count and under the same terms, with `O=C(O)c1ccc2[nH]cc(CCCCN3CC=C(c4ccccc4)CC3)c2c1` the figure was -7.61% [at 35.3 µM]; with `CCC1(c2ccccc2)C(=O)NC(=O)NC1=O`, -1.2%.
Consider `N#CCNCC#N`, for which the “activation” value is 1.3%.
On the same count and under the same terms, then `ClCCOCOCCCl`, with -2.83%.
On the same count and under the same terms, with `CN(C)CCc1ccc(O)cc1` the figure was 1.39% [at 35.3 µM].

The next test has as its target Thyrotropin-releasing hormone receptor (Homo sapiens) (UniProt P34981). As to the kind of experiment: qHTS assay to identify small molecule antagonists of the thyrotropin-releasing hormone receptor (TRHR) signaling pathway (AID 1346877; active = well fitted inhibition curve with a large enough effect in the repeat runs, not every such curve was filed as active). As to conditions: TRHR-HEK293, TRH-induced calcium fluorescence, antagonist mode; series mostly up to 51.3 µM; activity, negative = inhibition: at the top concentration. The gist of the method:
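Cells (TRHR-HEK293) are plated and kept 18 h at 37 °C/5% CO2. A calcium-sensitive dye is added for 2 h, compound follows for 5 min at room temperature, and TRH is then given at 1 nM final.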
Consider `CCOP(=S)(OCC)SCSc1ccc(Cl)cc1`, for which the “activity, negative = inhibition” value is 0.633%.
The same measure, in the same setting: with `CCCCN(CCCCO)N=O` the figure was 2.71%; with `NC1=NC(=O)C(c2ccccc2)O1` (stereo unspecified), 3.62% [at 23.6 µM].
Still for that read-out and setting: with `CCC(Cl)[N+](=O)[O-]` (stereo unspecified) the figure was 4.07%; with `CCN(CC)C(C)C(=O)c1ccccc1` (stereo unspecified), -0.41% [at 23.6 µM].
Take `C[N+](=O)[O-]`: the “activity, negative = inhibition” value was -1.12%.
On to `CC1=C(C(=O)O)N2C(=O)[C@@H](N)[C@H]2SC1`, for which the activity, negative = inhibition was -1.01% [at 10.5 µM].
As for `CCOc1nc(C(Cl)(Cl)Cl)ns1`, the “activity, negative = inhibition” value was -24.8%.
The same measure, in the same setting: with `CNC(=O)Oc1cccc(C(C)C)c1` the figure was 0.183%.
Still for that read-out and setting: with `CN1C[C@@H](NS(=O)(=O)N(C)C)C[C@@H]2c3cccc4c3c(cn4C)C[C@H]21` the figure was -0.564% [at 23.6 µM]; with `CCCCOP(=O)(O)OCCCC`, -2.64%; with `Cc1cccc(C#N)c1`, 4.02%.
On the same count and under the same terms, with `O=[N+]([O-])c1cc(Cl)c(Cl)c(Cl)c1` the figure was 0.808%.
On to `O=C1c2ccccc2C(=O)c2ccccc21`, for which the activity, negative = inhibition is -1.2% [at 10.5 µM].
With `CNC(=O)Oc1c(C(C)(C)C)cc(C)cc1C(C)(C)C`, the “activity, negative = inhibition” value was 0.252%.
On the same count and under the same terms, with `N#CCBr` the figure was -0.394%; with `CCSC(=O)N(CC)C1CCCCC1`, 0.286%.
The same measure, in the same setting: then `CNC(=O)Oc1ccc(N(C)C)c(C)c1`, with 21.5%; and `c1cc2c(c(N3CCNCC3)c1)OCCO2`, with -0.171% [at 23.6 µM]; and `OC(Cn1cncn1)(c1ccc(F)cc1)c1ccccc1F` (stereo unspecified), with 7.52%.
The same measure, in the same setting: then `CC1=NNC(=O)N(/N=C/c2cccnc2)C1`, with 0.293%; and `OCCSCSCCO`, with -5.54%; and `O=NN1CCN(N=O)CC1`, with -1.44%.
As to `CNC(=O)O/N=C(\C)SC`, the “activity, negative = inhibition” value was -4.26%.
Still for that read-out and setting: with `CCC1(c2ccccc2)C(=O)NC(=O)NC1=O` the figure was 0.519%.
Same read-out and setting: with `N#CCNCC#N` the figure was 0.872%.
On the same count and under the same terms, with `ClCCOCOCCCl` the figure was 5.82%.
With `CN(C)CCc1ccc(O)cc1`, the “activity, negative = inhibition” value is 0.0549% [at 23.6 µM].
